The source of these data is PubChem BioAssay (NCI).

Among the test systems are HCT-15 colon; HT29 colon; SNB-75 CNS; SNB-19 CNS; U251 CNS; PC-3 prostate; SK-MEL-5 melanoma; UACC-62 melanoma; LOX IMVI melanoma; SK-MEL-28 melanoma; SK-MEL-2 melanoma; EKVX NSCLC; SN12C renal; UO-31 renal; TK-10 renal; ACHN renal; CAKI-1 renal; CCRF-CEM leukemia; MOLT-4 leukemia; A498 renal.
What all share (experiment): NCI-60 one-dose screen, 48 h (100 = growth as untreated, 0 = no growth, -100 = all killed)
Common to all, as to conditions: 10 µM unless noted

About 83,000 compounds went through this panel and 20% of them were active in at least one assay; those are over-represented in the sample as a whole.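 Compound tested at a single concentration for 48 hours in 96-well plates; a percent growth value below 10 was scored as active.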 Unmarked numbers belong to inactive results. Activity calls are given as the source filed them.

As for `COC(=O)c1c(C)nc(C)c2c1C(=O)C=C(NCc1ccccc1)C2=O`, the growth is 73.3% with HCT-15 colon; 92% in the assay with HT29 colon; 88.9% in the assay with SNB-75 CNS; 93.2% in the assay with SNB-19 CNS; 99% in the assay on U251 CNS; 75.6% in the assay on PC-3 prostate. Further, the growth with SK-MEL-5 melanoma is 51.4%; in the assay on UACC-62 melanoma, 65.8%; in the assay on LOX IMVI melanoma it was 61.7%; in the assay with SK-MEL-28 melanoma, 108%; in the assay on SK-MEL-2 melanoma, 72.8%; in the assay on EKVX NSCLC, 71.5%. Also, the growth with SN12C renal is 88.6%; in the assay with UO-31 renal, 74.2%; in the assay on TK-10 renal, 119%; in the assay on ACHN renal, 76%; in the assay with CAKI-1 renal, 81.5%; with CCRF-CEM leukemia, 89.1%. The growth in the assay on MOLT-4 leukemia is 75.9%.

Regarding `COc1ccc(OC)c(Nc2nnc(-c3cc(OC)c(OC)c(OC)c3)o2)c1`, the growth was 99% with HCT-15 colon; 86.8% in the assay on HT29 colon; 101% in the assay on SNB-75 CNS; 96.7% in the assay with SNB-19 CNS; 105% with U251 CNS; 98.6% with PC-3 prostate. In addition, the growth in the assay with SK-MEL-5 melanoma was 93.9%; with UACC-62 melanoma, 87.8%; in the assay with LOX IMVI melanoma, 97.9%; in the assay on SK-MEL-28 melanoma it was 102%; with SK-MEL-2 melanoma, 99.7%; in the assay on EKVX NSCLC, 99.8%. Besides, the growth is 89.5% with SN12C renal; 89.6% with UO-31 renal; 103% in the assay with TK-10 renal; 105% in the assay on ACHN renal; 100% in the assay with CAKI-1 renal; 89.9% in the assay with A498 renal. The growth in the assay on CCRF-CEM leukemia is 121%; with MOLT-4 leukemia, 84.1%.

For `N#CSc1c[nH]c2ccc(/C=C/C(=O)/C=C(O)/C=C/c3ccc4[nH]cc(SC#N)c4c3)cc12`, the growth is -31% (active) in the assay on HCT-15 colon; -10.1% (active) in the assay with HT29 colon; 51.9% with SNB-75 CNS; 46.2% in the assay on SNB-19 CNS; 7.38% (active) in the assay with U251 CNS; 12% in the assay with PC-3 prostate. The growth in the assay on SK-MEL-5 melanoma was 41.2%; in the assay with UACC-62 melanoma, 26.3%; in the assay on LOX IMVI melanoma, -75.8% (active); with SK-MEL-28 melanoma, 31.8%; with SK-MEL-2 melanoma it was 34.2%; in the assay with EKVX NSCLC, 28.8%. The growth with UO-31 renal was -40.1% (active); in the assay with TK-10 renal, 8.11% (active); with ACHN renal, 0.691% (active); with CAKI-1 renal it was 11.9%; in the assay with A498 renal it was 90.5%; with CCRF-CEM leukemia it was 2.04% (active). Besides, in the assay with MOLT-4 leukemia, the growth was -28.2% (active).

In the case of `Oc1ccc(-c2nc3ccc4[nH]ncc4c3c3c2CCCC3)c(F)c1`, the growth is 15.8% in the assay on HCT-15 colon; 42.5% with HT29 colon; 17% in the assay with SNB-75 CNS; 60.5% with SNB-19 CNS; 38.3% in the assay with U251 CNS; 33.8% in the assay on PC-3 prostate. In addition, the growth with SK-MEL-5 melanoma was 3.31% (active); with UACC-62 melanoma, 11.7%; in the assay on LOX IMVI melanoma it was 27.8%; with SK-MEL-28 melanoma, 17.5%; in the assay on SK-MEL-2 melanoma, -13.3% (active); in the assay with EKVX NSCLC, 38.3%. Also, the growth is 17.5% in the assay with UO-31 renal; 29.2% in the assay with TK-10 renal; 11.9% with ACHN renal; 13% in the assay with CAKI-1 renal; 30.1% in the assay with A498 renal; 12% with CCRF-CEM leukemia. Moreover, the growth with MOLT-4 leukemia was 2.01% (active).

`ClC(Cl)c1nc(-c2ccccc2)n2nc(-c3ccccc3)cc2n1`: the growth in the assay on HCT-15 colon was -16% (active); in the assay with HT29 colon, 1.24% (active); in the assay with SNB-75 CNS it was -37.5% (active); in the assay with SNB-19 CNS it was 6.64% (active); with U251 CNS, -14.9% (active); with PC-3 prostate, 17.2%. The growth with SK-MEL-5 melanoma is 84.4%; with UACC-62 melanoma, 68.4%; in the assay with LOX IMVI melanoma, 72.1%; in the assay with SK-MEL-28 melanoma it was 25.5%; in the assay on SK-MEL-2 melanoma, 72.1%; in the assay with EKVX NSCLC, -22.1% (active). In addition, the growth was 3.46% (active) in the assay with UO-31 renal; 0.776% (active) in the assay on TK-10 renal; -57% (active) with ACHN renal; -34.7% (active) in the assay on CAKI-1 renal; -26.5% (active) with A498 renal; 63.3% in the assay on CCRF-CEM leukemia. Besides, the growth with MOLT-4 leukemia was 30.8%.

Take `O=C1c2cccnc2C(=O)c2c1c(C(=O)OCCc1ccccn1)c1ccccn21`: the growth is -75.9% (active) in the assay with HCT-15 colon; -75% (active) in the assay on HT29 colon; -85.3% (active) with SNB-75 CNS; -38.7% (active) in the assay with SNB-19 CNS; -82.5% (active) in the assay on U251 CNS; -3.59% (active) with PC-3 prostate. The growth with SK-MEL-5 melanoma was -94.2% (active); with UACC-62 melanoma, -55.6% (active); in the assay on LOX IMVI melanoma it was -50% (active); in the assay on SK-MEL-28 melanoma, -33.3% (active); with SK-MEL-2 melanoma, -35.4% (active); in the assay on EKVX NSCLC it was 25.4%. The growth with UO-31 renal was -48.7% (active); in the assay with TK-10 renal it was -43.9% (active); in the assay with ACHN renal it was -48.5% (active); in the assay on CAKI-1 renal it was 8.74% (active); with A498 renal, -57% (active); with CCRF-CEM leukemia, -14.1% (active). Besides, the growth in the assay on MOLT-4 leukemia is -0.142% (active).

For the molecule `CN(C)c1ccc(C(=S)c2ccc(N(C)C)cc2)cc1`, the growth in the assay on HCT-15 colon is 43%; in the assay with HT29 colon it was 30.9%; in the assay with SNB-75 CNS, 78.1%; with SNB-19 CNS it was 72.6%; with U251 CNS, 62.4%; in the assay with PC-3 prostate, 71.2%. In addition, the growth with SK-MEL-5 melanoma was 30.5%; in the assay with UACC-62 melanoma, 52.2%; in the assay on LOX IMVI melanoma, 69%; in the assay on SK-MEL-28 melanoma, 84.4%; in the assay on SK-MEL-2 melanoma, 58.5%; in the assay with EKVX NSCLC it was 98.2%. Further, the growth was 75.6% with SN12C renal; 59% with UO-31 renal; 82.7% in the assay with TK-10 renal; 93.4% with ACHN renal; 87.1% with CAKI-1 renal; 77.3% in the assay with CCRF-CEM leukemia. In addition, the growth in the assay with MOLT-4 leukemia is 75.5%.
